In the supplement of paper PMC6555819:

Legend:
Assay in all cases: PBM binding z-score (relative to random genomic background probes); higher = stronger binding; sequences stand for … in GC…GCGATTGACAGCGTAGAATGAAGG
[1] = test system: FXR:RXRa (NR concentration 270 nM, RXRa partner concentration 90 nM)
Procedure, shortened: (§1)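 Each nuclear receptor dimer, without ligand, was incubated for 1 h on custom Agilent 4×180K protein-binding microarrays. Binding was detected with antibodies against each partner (one per run), and scanned fluorescence was regression-normalized. The binding z-scores are referenced to random human genomic background probes.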

[2] = test system: LXRa:RXRa (NR concentration 270 nM, RXRa partner concentration 90 nM)
Procedure, shortened: as §1

[3] = test system: LXRa homodimer (NR concentration 270 nM)
Procedure, shortened: as §1

[4] = test system: LXRb:RXRa (NR concentration 270 nM, RXRa partner concentration 90 nM)
Procedure, shortened: as §1

[5] = test system: LXRb homodimer (NR concentration 270 nM)
Procedure, shortened: as §1

[6] = test system: PPARa:RXRa (NR concentration 270 nM, RXRa partner concentration 90 nM)
Procedure, shortened: as §1

[7] = test system: PPARg:RXRa (NR concentration 180 nM, RXRa partner concentration 90 nM)
Procedure, shortened: as §1

[8] = test system: PPARg:RXRa 270nM:90nM, anti-RXR (NR concentration 270 nM, RXRa partner concentration 90 nM)
Procedure, shortened: as §1

[9] = test system: PPARg:RXRa 30nM:10nM, anti-RXR (NR concentration 30 nM, RXRa partner concentration 10 nM)
Procedure, shortened: as §1

[10] = test system: PPARg:RXRa 90nM:30nM, anti-RXR (NR concentration 90 nM, RXRa partner concentration 30 nM)
Procedure, shortened: as §1

[11] = test system: PPARg:RXRa DBDmut IVT, anti-RXR (DBD mutation: RXRa K156A/R161A, NR concentration 270 nM, RXRa partner concentration 90 nM)
Procedure, shortened: as §1

[12] = test system: PPARg:RXRa IVT, anti-PPARg (NR concentration 270 nM, RXRa partner concentration 90 nM)
Procedure, shortened: as §1

[13] = test system: PPARg DBDmut:RXRa IVT, anti-PPARg (DBD mutation: PPARg1 K132A/R137A, NR concentration 270 nM, RXRa partner concentration 90 nM)
Procedure, shortened: as §1

[14] = test system: PPARg DBDmut IVT, anti-PPARg (DBD mutation: PPARg1 K132A/R137A, NR concentration 270 nM)
Procedure, shortened: as §1

[15] = test system: PPARg homodimer (NR concentration 180 nM)
Procedure, shortened: as §1

[16] = test system: PXR:RXRa (NR concentration 270 nM, RXRa partner concentration 90 nM)
Procedure, shortened: as §1

[17] = test system: PXR homodimer (NR concentration 270 nM)
Procedure, shortened: as §1

[18] = test system: RARa:RXR (NR concentration 270 nM, RXRa partner concentration 90 nM)
Procedure, shortened: as §1

[19] = test system: RARa homodimer (NR concentration 270 nM)
Procedure, shortened: as §1

[20] = test system: RARb:RXRa (NR concentration 270 nM, RXRa partner concentration 90 nM)
Procedure, shortened: as §1

Sequence | PBM binding z-score [1] | PBM binding z-score [2] | PBM binding z-score [3] | PBM binding z-score [4] | PBM binding z-score [5] | PBM binding z-score [6] | PBM binding z-score [7] | PBM binding z-score [8] | PBM binding z-score [9] | PBM binding z-score [10] | PBM binding z-score [11] | PBM binding z-score [12] | PBM binding z-score [13] | PBM binding z-score [14] | PBM binding z-score [15] | PBM binding z-score [16] | PBM binding z-score [17] | PBM binding z-score [18] | PBM binding z-score [19] | PBM binding z-score [20]
AGAATGCGGTTAAGATCAGGGAAACAGAATACAT | -0.249 | -0.195 | -0.0658 | -0.185 | -0.913 | -0.181 | 0.331 | 0.0448 | 0.301 | 0.258 | -0.441 | -0.00811 | 0.624 | 0.11 | 0.393 | -0.295 | -0.312 | -0.225 | 0.513 | -0.152
TCTTATAGATCAAGCAGGTTAAGAAAGCCTGAGT | 0.514 | 0.381 | -0.0643 | 0.19 | -0.324 | 0.961 | -0.00693 | 1.62 | 3.48 | 2.75 | 2.41 | 0.395 | 0.287 | 0.665 | 0.243 | 0.691 | 0.364 | 0.658 | 0.426 | 0.33
TCGAGTAGGTTAGGCGGGGCATTCAGCCAACATA | 0.223 | 0.211 | -0.616 | 0.946 | 0.912 | 0.687 | -0.0188 | 0.886 | 0.825 | 0.705 | 1.73 | 1.84 | 0.466 | 0.361 | -0.143 | 0.191 | -0.273 | 0.0737 | -0.554 | 0.48
CCTACTGGGCCACAGGTCATTGATTCCAATGCTC | 1.51 | 1.55 | 1.48 | 2.12 | 0.443 | 4.11 | 8.34 | 7.57 | 6.11 | 7.68 | 4.78 | 5.99 | -0.262 | -0.356 | 1.06 | 1.75 | 0.334 | 2.03 | -0.37 | 2.26
TGGAGTAGGTTACCAATGGGGCATTCAGCTTTCT | -0.0639 | 1.5 | -0.0874 | 1.12 | 0.179 | 1.61 | 1.8 | 2.14 | 0.743 | 1.59 | 4.44 | 4.65 | 0.93 | 1.38 | 1.1 | 0.359 | -0.17 | 0.243 | 0.592 | 1.21
CATAAAGGGTCAGCTAGGCCAGAGTAGGGACGGC | 5.38 | 3.9 | 0.537 | 2.74 | 0.607 | 4.71 | 4.17 | 3.83 | 1.06 | 2.82 | 1.58 | 2.9 | 0.703 | 0.0542 | 2.26 | 2.18 | -0.269 | 3.32 | 0.796 | 4.9
CCTAGTTGGTCAGTAGGTCACACACCGGATATGA | 1.75 | 1.75 | 1.22 | 1.64 | 0.533 | 3.62 | 4.58 | 4.46 | 2.18 | 3.85 | 4.79 | 5.74 | 0.241 | 0.396 | 3.06 | 1.68 | 0.364 | 2.76 | 2.47 | 2.91
GCAGACGGGTGAAACGCAGGTAACTCAGGGTGGC | -0.349 | -0.337 | -0.751 | -0.502 | -1.12 | 0.266 | 0.241 | -0.502 | -0.732 | -0.536 | -0.241 | -0.0586 | -1.33 | -0.958 | -0.685 | -0.244 | -0.933 | 0.253 | -0.996 | 0.14
CCAGACAGGTGAAAGGTTACTCAGTCTGGTACGC | 2.37 | 2.59 | 0.167 | 2.26 | -0.0595 | 4.67 | 7.6 | 7.17 | 5.84 | 7.77 | 1.76 | 3.47 | -0.162 | 0.368 | 1.65 | 2.74 | 0.256 | 4.24 | 0.58 | 2.22
ATCTCTAGGTATAGTTCAGTGAAAGATCGATAGA | 0.622 | 1.11 | 0.814 | 0.685 | 1.21 | 0.726 | 0.816 | 1.55 | 0.666 | 1.4 | 0.435 | 0.496 | 1.64 | 2.13 | 1.8 | 0.83 | 1.11 | 1.08 | 1.34 | 1.15
ACTATTAGTTGAGACGAGGGCAACGGATAGGTTG | 0.259 | 0.127 | -0.147 | 0.0625 | 0.209 | 0.0596 | 0.652 | -0.1 | -0.0194 | -0.207 | -0.0332 | 0.424 | 0.418 | 0.955 | 0.155 | 1.32 | 0.265 | 1.26 | 0.262 | 0.843
CCTAGCAGGCCAATCTGGGTCTCTCAAGGCTTGA | -0.268 | -0.409 | -0.738 | -0.885 | -0.982 | 0.318 | -0.774 | -0.468 | -1.1 | -0.61 | 1.89 | 1.97 | -0.916 | -2.13 | -1.06 | -0.821 | -0.804 | -0.353 | -0.835 | 0.0483
CAAACTAGGTCACCAGAAGGTCAAAGTCCGCATG | 6.14 | 6.04 | 4.65 | 5.24 | 1.41 | 6.22 | 9.74 | 7.94 | 6.18 | 7.98 | 8.93 | 9 | 4.64 | 2.7 | 9.04 | 5.96 | 2.47 | 7.6 | 3.53 | 5.18
CGAACTAGGTCAAAGACAGTGAATCTCCGCACGC | 3.64 | 2.39 | 0.268 | 1.66 | 0.166 | 4.8 | 7.47 | 6.52 | 4.4 | 6.21 | 8.07 | 8.21 | 4.15 | 2.23 | 1.24 | 1.06 | 0.0351 | 1.82 | 0.463 | 3.74
